This is a sample that favours compounds with a hit; in the whole collection about 7.6% have one here.
ELG1 DNA repair = blocks ELG1-dependent DNA repair in HEK293T cells | HEK293T ELG1-luciferase reporter, luminescence, 16 h; DNA damage induced by 5-fluorouridine | Potency, µM (doses to about 46.1 µM), without a hit: at the highest dose activity change, negative = inhibition, most hits filed as inhibitors | hit rate 2.3% among 330,000; also: potency is read from the fitted curve at half-maximal effect; % is scaled to controls: 0 for no effect and ±100 for the full control effect; nearly all actives have a fitted effect of over 55% in size
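DMSO vehicle served as the neutral condition. Each well held 2,000 cells given 5-fluorouridine plus compound; after 16 hr at 37 °C/5% CO2, ONE-Glo was added and luciferase measured 30 min later.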
Giardia killer = kills Giardia lamblia; Giardia lamblia trophozoite viability; activity change, % at 7.66 µM, hits read low; hit rate 0.15% among 340,000; AID 540267; in the data active = activity change below about -80%; inconclusive = between about -30% and that limit;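 also: parasites exposed to compound for two days anaerobically before the ATP read; % is scaled to controls: 0 for no effect and ±100 for the full control effect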
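Compounds were tested on trophozoites seeded at 100 cells/well and held 48 hrs at 37 deg C anaerobically. An ATP-based luminescent kit measured the remaining live cells.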
RORgamma inh = inhibitors of mouse ROR gamma transcriptional activity; Potency, µM (top dose mostly 53.6 µM), without a hit: at the top dose activity change, negative = inhibition, most hits filed as inhibitors; P51450; AID 2551; hit rate 5.4% among 310,000; Drosophila S2 Gal4-RORgamma UAS-luciferase reporter, 20 h; also: potency is read from the fitted curve at half-maximal effect; % is scaled to controls: 0 for no effect and ±100 for the full control effect; nearly all actives have a fitted effect of over 60% in size
Target sequence (P51450 whole entry, looked up, the tested form may be a part): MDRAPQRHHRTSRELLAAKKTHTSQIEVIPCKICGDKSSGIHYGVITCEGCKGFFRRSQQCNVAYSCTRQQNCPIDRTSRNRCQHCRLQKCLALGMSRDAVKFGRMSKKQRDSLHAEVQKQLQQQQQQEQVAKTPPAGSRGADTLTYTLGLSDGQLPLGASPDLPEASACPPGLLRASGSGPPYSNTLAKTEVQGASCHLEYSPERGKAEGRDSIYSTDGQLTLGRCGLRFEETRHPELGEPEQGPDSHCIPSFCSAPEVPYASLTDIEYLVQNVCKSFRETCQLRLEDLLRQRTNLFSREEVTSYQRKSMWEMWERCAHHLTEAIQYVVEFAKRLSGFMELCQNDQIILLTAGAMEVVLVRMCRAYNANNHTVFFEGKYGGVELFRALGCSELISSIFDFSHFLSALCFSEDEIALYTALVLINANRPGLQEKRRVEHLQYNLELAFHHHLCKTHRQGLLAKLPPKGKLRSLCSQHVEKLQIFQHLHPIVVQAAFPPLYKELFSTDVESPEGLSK
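Drosophila Schneider cells stably carrying a metallothionein-driven Gal4 DBD–ROR gamma fusion and a UAS-Photinus luciferase reporter were exposed to compound for 1 hr, then induced with copper sulfate (700 uM final) for 20 hr at ambient temperature before luminescence reading.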
BRCA1 expr act = increases BRCA1 expression. AID 624202. Potency, µM (doses to about 46.1 µM), without a hit: at the top dose activation, usual class: activators. MCF7-BRCA1-FFLuc reporter, luminescence, 48 h; response scale: scaled: vehicle 0%, 10 µM genistein 100%. hit rate 1.1% among 380,000; also: potency is read from the fitted curve at half-maximal effect; nearly all actives have a fitted effect of over 80% in size
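Quantitative HTS in MCF7 cells stably reporting BRCA1 expression via firefly luciferase. Compound treatment lasts 48 h at 37 °C in phenol-red free MEM. Activation is expressed relative to genistein at 10 microM and DMSO.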
Gal4-VP16 FLuc = inhibits Gal4-VP16 luciferase reporter, ROR gamma counter-screen | Drosophila S2 Gal4-VP16 UAS-luciferase, luminescence, 20 h | Potency, µM (titrated, usually from 53.6 µM), without a hit: top-dose activity, negative = inhibition, most hits filed as inhibitors | hit rate 3.5% among 310,000;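 also: Gal4-VP16 expression switched on by copper sulfate through the metallothionein promoter; potency is read from the fitted curve at half-maximal effect; % is scaled to controls: 0 for no effect and ±100 for the full control effect; nearly all actives have a fitted effect of over 50% in size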
p53 reactivation = restores transcriptional activity of mutant p53; H1299 p53-A138V BP100-luciferase reporter, luminescence, 24 h; Potency, µM (top dose mostly 92.2 µM), for inactives: at the highest dose activity change, positive = activation, usual class: activators; hit rate 0.063% among 320,000; also: potency is read from the fitted curve at half-maximal effect; % of control where 0% means no effect; nearly all actives have a fitted effect of over 45% in size
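p53-null H1299 cells stably carrying temperature-sensitive p53-A138V and a BP100-luciferase reporter were pinned with compounds (4-point, 1:5 series) and held 24 hrs at 37 deg C. Luminescence was read 10 min after detection reagent.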
* marks the source's active call; other numbers are inactive results; ? = inconclusive; . = no result given; ! = a repeat was not active; [ ] = dose if it differs, or a comment. Unless noted, calls follow the shape of the dose curve; as a rule, active = well fitted curve in the direction sought with a large enough effect; inconclusive = small, poorly fitted or top-dose-only effect, or another doubt; inactive = no such curve, though single readings can be large; an effect the other way counts as inactive or inconclusive.

SMILES	ELG1 DNA repair	Giardia killer	RORgamma inh	BRCA1 expr act	Gal4-VP16 FLuc	p53 reactivation
COc1ccc(N2C(=O)CS(=O)C(c3ccccc3)C2=O)cc1 (stereo unspecified)	15.3%	19.3	1.26µM*	-6.0%	-0.7%[10 µM]	?
O=C1N(c2nncs2)CCN1[N+](=O)[O-]	10.2%	5.7	2.3%	13.2%	11.1%	-6.2%
c1cnc(N2CCC3(CCNCC3)CC2)nc1	.	.	-17.9%	.	-4.2%	.
CO[C@@H](COC(N)=O)C1=C(N2CC2)C(=O)C(C)=C(N2CC2)C1=O	.	.	?	.	11.2µM*	.
C=C(C)Cn1c(-c2cccc([N+](=O)[O-])c2)n[nH]c1=S	2.3%	-1.5	7.08µM*	-7.1%	-6.6%[10 µM]	-0.4%
Cc1ccc(N/N=C/C=C/c2ccco2)cc1	.	-12.2	.	7.94µM*	.	.
Cc1ccc(-c2cc(C(F)F)n3ncc(C(=O)N4CCC5(CC4)OCCO5)c3n2)cc1	18.4µM*	10.3	23.9%	-16.3%	0.6%	0.8%
Cc1ccc(C)c(NP(=O)(Oc2ccccc2)Oc2ccccc2)c1	8.2µM*	?	-14.2%	-33.7%	-0.7%	-18.9%
Cc1cccc(Cn2cccc(C(=O)Nc3nnc(C)s3)c2=O)c1	.	.	.	0.0%	.	.
O=S(=O)(c1ccccc1C(F)(F)F)N1CCN(c2ncnc3sccc23)CC1	16.4µM*	-7.2	.	-62.2%	.	-6.2%
CCC(Cl)[N+](=O)[O-] (stereo unspecified)	.	.	2.0%	.	-7.3%	.
CC12CN3CN(C1)CC(c1ccccc1)(C3)C2=O	-2.9%	-10.5	?	22.0%	0.9%	0.6%
CC/C(=N\NC(=O)c1ccccc1)c1c(O)n(C2CCCCC2)c(=O)[nH]c1=O	?	-12.7	14.1µM*	23.0%	?	?
CC(=O)c1c(C)n(Cc2ccccc2)c2ccc(O)cc12	23.1µM*	-0.5	19.0%	-11.8%	-9.1%	1.3%
Cc1cc(C(=O)Cn2nnc(-c3ccc(Cl)cc3)n2)c(C)n1-c1ccccc1	1.3%	-17.1	?	-28.8%	22.4µM*	13.6%
C[C@]12CCC3C(CC[C@H]4[C@@H](O)[C@H](O)CC[C@]34C)C1CCC2=O (stereo partly specified)	.	-19.9	.	-18.3%	.	.
c1ccc(C2(c3ccccc3)CC2C2=NCCN2)cc1 (stereo unspecified)	.	.	-3.0%	.	9.9%	.
CC(=O)OC1C[C@H](O[C@@H]2C(O)C[C@H](O[C@@H]3C(O)C[C@@H](OC4CC[C@]5(C)C(CCC6C5CC(O)[C@@]5(C)C(C7=CC(=O)OC7)CC[C@@]65O)C4)OC3C)OC2C)O[C@H](C)[C@H]1O[C@H]1OC(CO)C(O)C(O)C1O (stereo partly specified)	.	.	-41.0%	.	-2.2%	.
CC(C)CCOC(=O)c1c(N)n(CC2CCCO2)c2nc3ccccc3nc12 (stereo unspecified)	?	3.5	-2.2%	-77.5%	-3.0%	21.7%
Ic1c(C2=CCCCC2)[se]c2ccccc12	.	.	8.6%	.	-13.2%	.
Cc1oc(-c2ccccc2)nc1CN1C(=O)C(C)N=C(c2ccccc2F)c2cc(Cl)ccc21 (stereo unspecified)	12.8%	1.6	12.6µM*	-43.9%	-10.8%	4.7%
O=c1[nH]c(=S)[nH]c(O)c1/C=C1/C=c2ccccc2=N1	?	21.2	12.6µM*	-56.1%	12.6µM*	3.5%
COc1ccc(C(=O)NC(=S)N2C[C@H]3C[C@H](C2)c2cccc(=O)n2C3)cc1OC	16.5%	13.6	-33.6%	6.7%	-8.7%	.
COCCOC(=O)c1c(N)n(Cc2ccccc2)c2nc3ccccc3nc12	18.4µM*	19.6	16.1%	-50.9%	9.2%	0.1%
COc1ccc(-c2nc3ccccc3c(=O)o2)cc1	?	-15.6	?	14.1µM*	-22.0%	-4.3%
SMILES	ELG1 DNA repair	Giardia killer	RORgamma inh	BRCA1 expr act	Gal4-VP16 FLuc	p53 reactivation
CC[C@@]1(O)C(=O)OCc2c1cc1n(c2=O)Cc2cc3ccccc3nc2-1	?	-18.8	0.0562µM*	-9.6%	?	-0.2%
CC12CCC3C(CCC4CC(=O)OCC43C)C1CCC2O (stereo unspecified)	.	-4.6	.	-5.5%	.	.
O=c1[nH]c(=S)n(C2CC2)c(O)c1C=Nc1cccc(C(F)(F)F)c1	?	-0.5	10.5%	-13.3%	-15.4%	1.5%
COC(=O)C(Cc1ccc(N(CCCl)CCCl)cc1)N=Cc1ccccc1O (stereo unspecified)	18.3µM*	3.6	7.94µM*	-94.7%	?	.
CCCCn1c(N)c(C(=O)OCCOC)c2nc3ccccc3nc21	8.2µM*	-1.2	-6.3%	2.7%	5.2%	-5.6%
N#CSCSC#N	.	.	1.12µM*	.	0.447µM*	.
CCOC(=O)c1c(-n2c(C)cc(/C=C3/C(=O)NC(=O)N(CC)C3=O)c2C)sc2c1CCCC2	.	2.7	.	3.4%	.	.
CCCCOCCCn1c(N)c(C(=O)OCCOC)c2nc3ccccc3nc21	?	12.3	33.3%	-1.8%	-0.3%	18.9%
CCN(CC)c1ccc2c(cc1=O)[C@@H](NC)CCc1cc(OC)c(OC)c(OC)c1-2	?	-4.0	-6.8%	-63.9%	-6.6%	8.6%
S=C(S)N1CCNCC1	.	.	5.8%	.	-3.4%	.
CCCCCn1c(N)c(C(=O)NCc2cccs2)c2nc3ccccc3nc21	?	5.4	26.8%	-23.7%	-17.7%	-8.4%
COC(COC(N)=O)C1=C(N2CC2)C(=O)C(C)=C(N2CC2)C1=O (stereo unspecified)	.	?	.	-80.4%	.	.
COc1ccc(-c2nn(CCC#N)cc2C(=O)Nc2ccccc2Br)cc1[N+](=O)[O-]	-21.4%	6.6	-16.7%	-2.6%	0.8%	-5.0%
COC(=O)C1=C(c2cccc(OCc3ccccc3)c2)C[C@@H]2CC[C@H]1N2C(=O)NCCN1CCOCC1	6.2%	-1.6	.	-13.5%	.	-5.8%
CCCCC(CC)COCCCN=Cc1c(O)[nH]c(=S)[nH]c1=O (stereo unspecified)	?	-1.7	?	-21.6%	4.0%	-4.0%
